# Reference: PubChem BioAssay AID1779 (Sanford-Burnham Center for Chemical Genomics, 2009)
# In all, about 290,000 compounds went through this assay and about 160 (0.055%) were called active. This excerpt belongs to a sample that is enriched for actives. Unmarked numbers belong to inactive results. Rule as the data show it: active = inhibition above about 50%; inactive = the rest.
# Target: Tyrosine-protein phosphatase non-receptor type 22 (Homo sapiens) (UniProt Q9Y2R2)
# Assay: inhibitors of LYP phosphatase, biochemical, fluorescence intensity, uHTS (AID 1779);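 also: plate controls were vehicle with enzyme for no effect and no enzyme for full effect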
# Conditions: recombinant LYP phosphatase, at 11.5 µM, active compounds read high
# Chain of Tyrosine-protein phosphatase non-receptor type 22 (Homo sapiens) (Q9Y2R2 whole entry, looked up): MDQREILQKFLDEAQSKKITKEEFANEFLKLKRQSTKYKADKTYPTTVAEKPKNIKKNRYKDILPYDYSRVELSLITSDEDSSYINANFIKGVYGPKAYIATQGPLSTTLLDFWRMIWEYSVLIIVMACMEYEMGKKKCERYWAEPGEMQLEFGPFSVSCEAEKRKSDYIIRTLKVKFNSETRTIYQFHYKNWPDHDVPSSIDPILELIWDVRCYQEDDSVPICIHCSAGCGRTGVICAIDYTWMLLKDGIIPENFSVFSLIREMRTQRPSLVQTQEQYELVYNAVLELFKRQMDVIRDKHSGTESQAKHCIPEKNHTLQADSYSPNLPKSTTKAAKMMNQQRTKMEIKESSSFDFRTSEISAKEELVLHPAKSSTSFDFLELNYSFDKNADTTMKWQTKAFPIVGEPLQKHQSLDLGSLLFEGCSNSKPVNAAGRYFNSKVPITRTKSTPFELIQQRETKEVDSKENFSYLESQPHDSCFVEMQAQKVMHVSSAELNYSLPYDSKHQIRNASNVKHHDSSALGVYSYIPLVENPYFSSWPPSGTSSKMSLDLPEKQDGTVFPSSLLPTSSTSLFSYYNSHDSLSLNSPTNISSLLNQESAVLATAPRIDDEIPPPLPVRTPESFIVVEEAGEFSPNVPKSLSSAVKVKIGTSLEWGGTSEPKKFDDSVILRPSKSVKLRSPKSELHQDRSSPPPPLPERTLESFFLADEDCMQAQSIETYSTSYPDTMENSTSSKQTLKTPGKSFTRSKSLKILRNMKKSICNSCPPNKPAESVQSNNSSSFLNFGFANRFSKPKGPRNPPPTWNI
row,SMILES,inhibition
1,Cc1ccc(/C(O)=C2/C(=O)C(=O)N(CCN3CCOCC3)C2c2cccnc2)cc1 (centres undefined),-3.8%
2,CCOC(=O)COc1c(/C=N\O)cc(Cl)cc1OC,-4.2%
3,Cc1c(Cl)cccc1NC(=S)N=Nc1c(O)n(CN2CCOCC2)c2ccccc12,-0.8%
4,N#CCN(CC#N)C(=O)C1c2ccccc2Oc2ccccc21,-3.9%
5,COc1cccc(-c2onc3ccc(C(=O)/C=C/N(C)C)cc23)c1,2.8%
6,Cc1ccc(N2CCN(CCCCN3C(=O)C4CCCN4C3=O)CC2)cc1 (centres undefined),62.7% (active)
7,Clc1ccc2scc(CN3CCCCC3)c2c1,-6.7%
8,O=C1CC(N2CCN(c3cccc(C(F)(F)F)c3)CC2)C(=O)N1c1ccc(F)cc1 (centres undefined),4.8%
9,COc1cc(SC#N)ccc1N=Cc1c(C)[nH]n(-c2ccc(Cl)cc2)c1=O,80.6% (active)
10,COc1ccc(Cl)cc1-c1nc(N)nc(NC2CCCCC2)n1,58.1% (active)
11,CN(C(=O)COc1cc(C(F)(F)F)nn1C)c1ccccc1,-13.5%
12,CC(=O)Nc1ccc(NC(=O)CSc2ccc(-c3sc(C)nc3C)nn2)cc1,-10.3%
13,CCOC(=O)CC1(NC(=O)c2cc(COc3cccc(OC)c3)on2)CCCCC1,4.4%
14,COc1ccc(/C=N\NC(=O)COc2ccccc2)c(C(=O)O)c1OC,2.3%
15,CO/C([O-])=N/c1c[n+](-c2ccc(Cl)cc2)no1,-3.1%
16,Cc1cccc(N2CCN(C(=O)Cn3c(=O)[nH]c4ccsc4c3=O)CC2C)c1 (centres undefined),-8.5%
17,COc1ccccc1OCC(=O)N(Cc1nc(-c2ccccc2)no1)C(C)C,-3.5%
18,Cc1ccc(S(=O)(=O)NNC(=O)c2ccoc2C)cc1,-5.8%
19,COCCN(C(=O)c1csnn1)C(C(=O)NC1CCCCC1)c1ccc(C)cc1 (centres undefined),-9.2%
20,COc1ccccc1OCC(=O)OCC(=O)Nc1ncc(Cl)cc1Cl,-9.7%
21,Cc1ccccc1OCC(=O)N/N=C/c1ccco1,-3.4%
22,CC(C)Cc1nc(S(=O)(=O)c2ccc(Cl)cc2)c(N2CCOCC2)o1,81.8% (active)
23,COc1cc2c(C#N)c(N3CCCCC3)nc(N)c2c(N)n1,-1.1%
24,CC1Cc2ccccc2N1C(=O)CCn1c(=O)oc2ccccc21 (centres undefined),5.2%
25,CC(=O)c1ccc(N2C(=O)[C@@H]3C(CCC(N)=O)NC4(C(=O)Nc5c4ccc(Cl)c5C)[C@@H]3C2=O)cc1 (some centres undefined),-3.9%

row,SMILES,inhibition
1,Cc1cccc(NC(=O)Nc2cccc(C)n2)n1,-5.9%
2,CC(C)CNC(=O)C1CCCN(C(=O)NCc2ccccc2)C1 (centres undefined),-8.2%
3,N#C/C(=C\c1ccc(OCc2ccc(Br)cc2)cc1)C(=O)Nc1cccc(C(=O)O)c1,93.4% (active)
4,Cc1ccc(CNC(=O)c2cncc(Br)c2)cc1,-2.9%
5,Cc1nn(Cc2cccc(C(=O)NCC(C)C)c2)c(C)c1Br,-3.3%
6,CCCc1cc(-c2n[nH]c(=S)n2CC(C)C)cs1,58.3% (active)
7,CCOc1ccc(C2C(C#N)=C(N)Oc3cc(C)n(CCN(C)C)c(=O)c32)cc1OCC (centres undefined),-1.7%
8,Cc1nn(Cc2cccc(C(=O)NC34CC5CC(CC(C5)C3)C4)c2)c(C)c1Br,94.4% (active)
9,O=C(COc1ccccc1F)Nc1cc(S(=O)(=O)N2CCOCC2)ccc1N1CCOCC1,-1.3%
10,Cc1ccc(-c2csc(=S)[nH]2)cc1,-4%
11,O=C(NC(=S)Nc1ccc(S(=O)(=O)Nc2nccs2)cc1)C1CC1,1%
12,COc1ccccc1CNC(=O)CCC(=O)N1CCOc2ccc(C)cc21,-4.7%
13,Cc1ccc(-n2ccc(=O)c(C(=O)Nc3ccc(S(=O)(=O)Nc4onc(C)c4C)cc3)n2)cc1,2.8%
14,CCN(CCO)Cc1csc2ccc(Cl)cc12,-3.3%
15,CCCC(=O)Nc1ccc(Cl)c(NC(=O)CC)c1,-12.2%
16,Cc1noc(C)c1COC(=O)c1ccc(S(=O)(=O)N2CCCCC2)cc1,-3.8%
17,O=C(NC1CCCCC1)C(c1ccccc1)N1CCc2ccccc21 (centres undefined),3%
18,COc1c(C)cc(C(=O)C2CCCN(C(=O)c3csc(C)n3)C2)cc1C (centres undefined),-11.3%
19,S=c1[nH]c(-c2ccc(Cl)cc2)cs1,74.6% (active)
20,O=[N+]([O-])c1cc(Br)cc(/C=N/n2cnnc2)c1O,76.8% (active)
21,C=CCc1ccc(OC)c(OC)c1,-8.6%
22,COc1cc(/C=C2\SC(=O)N(c3ccccc3Cl)C2=O)cc([N+](=O)[O-])c1O,11.7%
23,COCCNC(=O)c1c(CSc2ccccc2)noc1C(=O)NCc1ccccc1,-2.5%
24,O=C(CCN1C(=O)c2ccccc2S1(=O)=O)Nc1ccccc1O,-0.2%
